# SW480 rereplic: A quantitative high throughput screen for small molecules that induce DNA re-replication in SW480 colon adenocarcinoma cells; Potency, µM (highest dose often 46.1 µM), most hits filed as activators; 340,000 tested, 1.8% active; SW480 DNA re-replication, Hoechst DNA content imaging, 48 h; further: nearly all actives have a fitted effect of over 55% in size
#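 Image-based DNA-content assay: after two days of treatment, nuclei were labelled with the DNA dye Hoechst and imaged, and hits were compounds raising the count of nuclei showing high fluorescence intensity.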
# KB-V1 MDR tox: qHTS assay for MDR1-selective chemotherapeutics: Primary screen using the drug-selected MDR subline cells KB-V1; KB-V1 MDR cells viability, CellTiter-Glo, 72 h; Potency, µM (doses to about 46.1 µM), hits mostly cytotoxic; 400,000 tested, 3.4% active; AID 1347076, 2019; further: nearly all actives have a fitted effect of over 60% in size
#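 Drug-selected KB-V1 cells, grown in DMEM lacking phenol red with 10% FBS, receive compound titrations; after three days at 37 degrees C, surviving cell ATP is quantified by CellTiter-Glo luminescence and responses normalized and curve-fitted.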
# HT1080NT lethal: qHTS for induction of synthetic lethality in tumor cells producing 2HG: qHTS for the HT-1080-NT fibrosarcoma cell line; HT-1080-NT fibrosarcoma viability, CellTiter-Glo ATP luminescence, 48 h; Potency, µM (top dose mostly 46.1 µM), most hits filed as cytotoxic; 360,000 tested, 1.6% active; AID 686970, 2013;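 further: NT is the 2HG producing partner of a matched IDH1 knockdown line; nearly all actives have a fitted effect of over 55% in size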
#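 Viability of the 2HG-overproducing fibrosarcoma line after 48 hours of compound exposure at 37 degrees C was determined by luminescence with CellTiter-Glo, and concentration-effect curves were then fitted and categorized.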
# KB-3-1 cytotox: qHTS assay for MDR1-selective chemotherapeutics: Primary screen using the parental adenocarcinoma cell KB-3-1; KB-3-1 viability, CellTiter-Glo ATP luminescence, 72 h; Potency, µM (top dose mostly 46.1 µM), hits mostly cytotoxic; 400,000 tested, 1.4% active; AID 1347075, 2019; further: nearly all actives have a fitted effect of over 60% in size
#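 72 h, 37 °C compound treatment of KB-3-1 parental cells; CellTiter-Glo added, 10 min, luminescence read. Data corrected against DMSO-only plates and normalized before curve fitting.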
# MCF10A rereplic: A quantitative high throughput screen for small molecules that induce DNA re-replication in MCF 10a normal breast cells. 350,000 tested, 2.9% active. MCF 10A DNA re-replication, Hoechst nuclear intensity, 48 h. Potency, µM (top dose mostly 46.1 µM), usual class: activators. AID 624296, 2012; further: nearly all actives have a fitted effect of over 50% in size
# HT1080 IDH1KD tx: qHTS for induction of synthetic lethality in tumor cells producing 2HG: qHTS for the HT-1080-IDH1KD cell line. HT-1080 IDH1 knockdown viability, ATP luminescence, 48 h. Potency, µM (highest dose often 46.1 µM), most hits filed as cytotoxic. 360,000 tested, 2% active
#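 CellTiter-Glo luminescence after 48 h compound exposure at 37 degrees C of IDH1-knockdown HT-1080 cells in 5% FBS RPMI. %Activity scaled between DMSO wells and cell-free media wells, with curves fitted and assigned curve classes.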
# Numbers stand for hits; n = inactive; u = inconclusive; x = not tested or not shown; [ ] = remark or other dose. Sampled rows, rich in hits. Any-hit rate of the full collection: about 7.9%. The call rests on the fitted dose curve; in most records, active means well fitted curve in the direction sought with a large enough effect; inconclusive means small, poorly fitted or top-dose-only effect, or another doubt; inactive means no such curve, though single readings can be large; an effect the other way counts as inactive or inconclusive.
SMILES,SW480 rereplic,KB-V1 MDR tox,HT1080NT lethal,KB-3-1 cytotox,MCF10A rereplic,HT1080 IDH1KD tx
CN(C)S(=O)(=O)c1cccc(NC(=S)N/N=C/C(c2ccccc2)c2ccccc2)c1,n,21µM,n,n,n,n
O=S1(=O)CC(N2CCC(Cc3ccccc3)CC2)CN1C1CCCC1 (stereo not given),x,n,n,n,x,n
CCOC(=O)N1CCN(Cc2nc(-c3ccc(Cl)cc3)no2)CC1,n,n,n,n,n,n
Cc1ccc(C(O)(c2ccccc2)c2ccccc2C(C)N(C)C)c(C)c1 (stereo not given),n,18µM,u,n,n,u
Cc1ccc(/C=C/C(=O)OCC(=O)N(C)c2c(N)n(Cc3ccccc3)c(=O)[nH]c2=O)o1,x,n,n,n,x,n
CCN1C(=O)CCN(C2CCCC2)c2nc(Nc3ccc(C(=O)NC4CCN(C)CC4)cc3OC)ncc21,n[9.22 µM],n,u,9.2µM,10µM,21µM
O=Nc1c(-c2c(O)[nH]c3cc(Br)ccc23)[nH]c2ccccc12,u,21µM,5.2µM,u,n,8.2µM
O=c1c2cnn(-c3ccc(F)cc3)c2ncn1Cc1ccccc1Cl,x,n,x,n,x,x
O=C(O)COc1ccc2c(c1)O/C(=C\c1cccs1)C2=O,16µM,n,n,n,u,n
Cc1cc2c(cc1C)N[C@]1(C[C@H]3CCCC(=O)N4CC[C@@H](C1)[C@@H]34)C(=Nc1ccccc1C)N2,x,n,x,n,x,x
O=C(C[N+]12CN3CN(CN(C3)C1)C2)c1ccc(Br)cc1,x,n,x,n,x,x
Cc1c(CC(=O)NCc2ccccc2)c(=O)oc2c(C)c(O)ccc12,x,u,x,13µM,x,x
O=C(NC1c2ccccc2-c2ccccc21)N1CCCCC1,n,16.4µM,n,u,n,n
O=C(c1ccco1)N1CCN(C(=O)C(Sc2ccccc2)c2ccccc2)CC1 (stereo not given),n,21µM,n,u,u,n
O=C(O)c1ccc(N/N=C/c2ccc(-c3cccc(Cl)c3)o2)cc1,21µM,n,10µM,u,u,16µM
O=C(Nc1ccc(F)cc1)N1CCN(c2ccccc2F)CC1,x,n,x,n,x,x
COc1cccc(Cn2c(=O)n(Cc3ccccc3)c(=O)c3c2c2cc(OC)ccc2n3C)c1,x,n,x,n,x,x
O=C(NCc1ccccc1)c1ccc2c(=O)n(CC3CCCO3)c(=S)[nH]c2c1 (stereo not given),n,n,n,n,n,n
CCC(=O)N1c2ccccc2CC1C(=O)NCCc1ccccc1Cl (stereo not given),x,n,x,n,x,x
COCCCn1c(SCc2ccccc2F)nc2c(sc3ccccc32)c1=O,x,n,x,n,x,x
CC(C)CC1N=C2c3ccccc3N=C(SCC(=O)NCCc3ccc(Cl)cc3)N2C1=O (stereo not given),x,n,x,n,x,x
Cc1ccc(-n2ncc(C(=O)N3CCN(c4cc(Cl)ccc4C)CC3)c2C2CCN(C(=O)OC(C)(C)C)CC2)cc1,x,n,x,n,x,x
OC(CON=C1c2ccccc2-c2ccccc21)CN1CCNCC1 (stereo not given),n,n,21µM,u,u,23µM
O=c1cc(-c2ccccc2)[nH]c2ccccc12,u,u,u,0.65µM,1.3µM,2.3µM
Cc1cccc(-n2cnc3cc(C(=O)NC4CCCCCC4)ccc32)c1,x,u,x,n,x,x
SMILES,SW480 rereplic,KB-V1 MDR tox,HT1080NT lethal,KB-3-1 cytotox,MCF10A rereplic,HT1080 IDH1KD tx
CCOc1cc(NC(=O)c2ccccc2OC)c(OCC)cc1NC(=O)c1ccccc1,14.6µM,n,n,u,u,n
Cc1ccc(NNC(=O)c2c(C)noc2C)cc1Cl,n,n,n,n,n,u
COc1ccccc1CN1CCC(CNC(=O)c2cnn(-c3ccc(Cl)cc3)c2C2CCN(C(=O)OC(C)(C)C)CC2)CC1,x,u,x,16.4µM,x,x
CCC(Sc1nc2ncccc2o1)C(=O)Nc1ccc(OC)c(OC)c1 (stereo not given),x,n,x,n,x,x
COc1ccc(C2NC(=O)N(C)C3=C2C(=O)N(c2ccc(Br)cc2)C3)cc1 (stereo not given),x,n,x,n,x,x
Cc1ccc(C2(C)CC(C)(C)N(C(=O)CSc3nnc(C)s3)c3ccccc32)cc1 (stereo not given),n,u,u,u,u,u
CCOc1cc(/C=N/NC(=O)c2cccc([N+](=O)[O-])c2)ccc1OS(=O)(=O)c1ccccc1,n,13µM,u,u,n,u
Cc1cnnn1-c1ccc(C(=O)CCl)cc1,u,n,n,u,29µM,n
O=C(/C=C/c1cccnc1)/C=C/c1cccnc1,u,n,4.11µM,2.59µM,u,3.26µM
O=C(C1=C[C@@H](c2ccccc2)C[C@@H](OCc2ccc(CO)cc2)O1)N1CCN(Cc2ccc3c(c2)OCO3)CC1,u,u,u,10µM,u,16µM
Cc1cc(C(=O)COC(=O)c2ccc(N)c([N+](=O)[O-])c2)c(C)n1-c1ccc2c(c1)OCO2,n,u,n,u,n,u
Cn1nc(C(C)(C)C)cc1C(=O)NCc1cc(F)cc2c1OCOC2,n,u,u,u,n,10.3µM
CCCn1c(O)c(N=NC(=O)c2ccco2)c2ccccc21,n,2.6µM,n,u,n,n
O=[N+]([O-])c1ccc(NC(=S)NCCc2ccc(F)cc2)cc1,u,n,u,u,10µM,23µM
CCN(Cc1ccc(Cl)s1)C(=O)c1cccc(OCc2c(C)noc2C)c1,n,5.8µM,n,u,u,n
COc1ccc(NC(=O)c2cc(-c3cc(F)ccc3OCC3CCCO3)n[nH]2)cc1OC (stereo not given),x,n,n,u,x,u
Nc1c(Br)cc(C=O)cc1Br,x,n,x,n,x,x
CC(=O)Nc1nnc2n1CCS2,x,n,x,n,x,x
C/C(=N\NC(=O)c1cccc(F)c1)c1ccc(Br)s1,9.2µM,u,11.2µM,n,u,5.62µM
Cc1c(C(=O)O)cccc1-c1ccc(/C=N/Nc2ccc(Br)cc2)o1,n,n,n,u,18µM,u
CCOc1ccc(NC(=O)Cn2c(=O)n(Cc3ccccc3)c(=O)c3c4c(sc32)CN(C(C)=O)CC4)cc1,x,n,x,n,x,x
O=C(N/N=C/c1cn(-c2ccccc2)nc1-c1cccs1)c1ccccc1F,u,20.6µM,n,u,u,u
Cn1c(SCc2ccccc2F)nc2cccnc21,n,18µM,n,n,n,n
Cc1cccc(C)c1NC(=O)CCCN1C(=O)CCn2nc(-c3cn(C)c4ccccc34)cc21,x,n,x,n,x,x
